From PubChem BioAssay come the findings set out here.

Active and inactive are the calls of the source.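 The calls were made as follows, unless noted: active = visual image review flags a hit and inhibition of aggregation exceeds 20%; inconclusive = visual hit but inhibition at or below 20%; inactive = no hit on visual image review.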

Assay [1] is described as follows: inhibitors of TNFa-induced NFkB p65 translocation, primary screen, imaging, HUVEC, MLSMR starter and 10KST1 sets (AID 438;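 active = inhibition above 20% together with a positive visual image hit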;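 also: compound added about 3h40 before a 20 min TNFalpha stimulation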;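 as to inhibition: signal is the nuclear over cytoplasmic p65 intensity ratio per well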). The settings on record: HUVEC TNFa-induced p65 nuclear translocation; cell count: measured here: nuclei count (cytotoxicity indicator), at 2.08 µM; inhibition: at 2 µM, stronger effect = higher value, 0% TNFa-plus-vehicle, 100% no-TNFa wells.
Assay [2] is described as follows: inhibitors of mutant huntingtin aggregation, primary screen, imaging, exon1htt(103Q)mCFP cells, high-content imaging (AID 483).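 Also: compound exposure lasted 3 days before fixation.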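 As to nuclei count: percent of the per-plate median nuclei count of sample wells.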 Conditions: exon1htt(103Q)mCFP cell line, aggregate imaging, at 2 µM; inhibition of aggregation: stronger effect = higher value; nuclei count: measured here: cell count, toxicity.
Assay [3] in a line: inhibitors of E-selectin induction by TNFa, primary screen, imaging, HUVEC, immunofluorescence, MLSMR starter and 10KST1 sets (AID 487;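 active = visually confirmed hit in the image check and inhibition above 20%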;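 as to inhibition: signal is fraction of cell area covered by stained E-selectin grains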;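 as to nuclei count: 100% = median nuclei count of all wells on the same plate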). Conditions: HUVEC TNFalpha-induced E-selectin immunofluorescence imaging, at 2 µM; inhibition: stronger effect = higher value; nuclei count: measured here: cell number, toxicity.
In assay [4] the target is Voltage-gated potassium channel subunit beta-2 (Rattus norvegicus) (UniProt P62483). The assay can be described thus: KvBeta enzyme negative modulators, primary screen, biochemical, NADPH fluorescence (AID 622;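 active = fluorescence slope higher than the sample average by over 3 SD, cut at about -0.22 in these data, passing the limit was not always enough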;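 also: slope of raw intensity against log time taken from 70 to 1610 s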). Conditions: recombinant KvBeta, 4-cyanobenzaldehyde reduction, at 10 µM, stronger effect = higher value.
Sequence of Voltage-gated potassium channel subunit beta-2 (Rattus norvegicus) (P62483 whole entry, looked up): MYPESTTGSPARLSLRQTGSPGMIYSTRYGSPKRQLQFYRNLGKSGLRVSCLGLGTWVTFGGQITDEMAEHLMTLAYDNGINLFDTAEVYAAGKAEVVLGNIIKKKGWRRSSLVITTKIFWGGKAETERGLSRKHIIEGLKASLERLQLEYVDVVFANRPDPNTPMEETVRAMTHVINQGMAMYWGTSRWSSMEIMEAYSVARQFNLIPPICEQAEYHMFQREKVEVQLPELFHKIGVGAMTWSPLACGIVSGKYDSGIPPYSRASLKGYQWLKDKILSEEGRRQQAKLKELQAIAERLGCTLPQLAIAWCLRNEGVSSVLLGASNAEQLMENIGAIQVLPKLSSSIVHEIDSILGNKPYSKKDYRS
Assay [5] shares this target. Put plainly: KvBeta positive modulators, primary screen, biochemical, NADPH fluorescence (AID 623;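 active = NADPH fluorescence slope more negative than the mean of all samples by about 3 SD, 99.7% confidence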;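 also: fluorescence intensity change per second fitted from 20 to 320 s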). The settings on record: Recombinant KvBeta, NADPH fluorescence decrease slope, 10 min; at 10 µM; stronger effect = lower value.
For assay [6], the target named is Alpha-2C adrenergic receptor (Homo sapiens) (UniProt P18825). The assay can be described thus: modulators of alpha2C/GIRK thallium flux, primary screen, cell-based, HEK293 alpha2C/GIRK1/2 (AID 624;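 active = fluorescence slope after compound addition differing from the mean of all screened samples at 99.7% confidence, in either direction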;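 also: slope of fluorescence ratio to pre-addition baseline per second over 15 to 24 s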). Conditions: thallium flux BTC fluorescence, at 10 µM, actives lie on both sides.
Sequence of Alpha-2C adrenergic receptor (Homo sapiens) (P18825 whole entry, looked up): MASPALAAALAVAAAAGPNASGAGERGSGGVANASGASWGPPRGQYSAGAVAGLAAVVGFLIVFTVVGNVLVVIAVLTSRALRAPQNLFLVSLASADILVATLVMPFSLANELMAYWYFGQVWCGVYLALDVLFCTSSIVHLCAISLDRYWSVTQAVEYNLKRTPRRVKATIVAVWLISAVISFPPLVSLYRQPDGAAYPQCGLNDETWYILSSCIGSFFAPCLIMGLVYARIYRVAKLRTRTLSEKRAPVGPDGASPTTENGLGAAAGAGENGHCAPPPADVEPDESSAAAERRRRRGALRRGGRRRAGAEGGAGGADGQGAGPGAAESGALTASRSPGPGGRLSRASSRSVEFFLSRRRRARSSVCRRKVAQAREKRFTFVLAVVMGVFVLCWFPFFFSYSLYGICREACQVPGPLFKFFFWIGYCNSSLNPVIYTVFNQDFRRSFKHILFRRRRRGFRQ
Assay [7] can be described thus: inhibitors of Sendai virus-induced IRF3 signaling, primary screen, TLR/RLR signaling modifier project, cell-based, Sendai virus stimulus, luciferase, 10K MLSCN set (AID 602276;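 active = inhibition at or above 50% at 10 µM; inactive = inhibition below 50%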;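 also: firefly luciferase from ISG56 promoter only with Renilla not read in this screen; 0% = Sendai virus plus DMSO and 100% = medium plus DMSO without virus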). The settings on record: HEK293 RL24 IRF3 luciferase reporter, at 10 µM, stronger effect = higher value. In general terms: In a reporter assay the amount or activity of a reporter protein is the signal.

The nature of assay [8]: inhibitors of poly I:C-induced TLR3 signaling, primary screen, cell-based, poly I:C stimulus, luciferase, 10K MLSCN set (AID 602277;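 active = inhibition of the reporter signal at or above 50%; inactive = inhibition below 50%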). Conditions: HEK293-TLR3 RL24 IRF3 luciferase reporter, at 10 µM, stronger effect = higher value.

As to `O=C(NCCCn1ccnc1)c1csc2ccccc12`, the cell count in assay [1] is 337. For the same compound, the inhibition in assay [1] was 4.7% (inactive); in assay [3], -7.7% (inactive); in assay [7] it was 10.2% (inactive); in assay [8], 27.4% (inactive). Besides, the inhibition of aggregation in assay [2] is -23.2% (inactive). Further, the values for the nuclei count in assay [2] and in assay [3] were 99.4% and 113%, respectively. In addition, in assay [4], the fluorescence slope is -0.414 (inactive). Moreover, the NADPH fluorescence slope in assay [5] is -3.7e-05 (inactive). For the same compound, the slope in assay [6] is 0.00227 (inactive).

Turning to `COc1ccc(/C=N/n2cnnc2SCc2ccc(OC)cc2)cc1`, in assay [1], the cell count worked out at 378. Moreover, the inhibition in assay [1] is 3.1% (inactive); in assay [3], -27.7% (inactive); in assay [7], 6.24% (inactive); in assay [8], 0.256% (inactive). The inhibition of aggregation in assay [2] is 1.4% (inactive). Also, the results for the nuclei count in assay [2] and in assay [3] were 96.9% and 108%, respectively. For the same compound, the fluorescence slope in assay [4] is -0.348 (inactive). Besides, in assay [5], the NADPH fluorescence slope is -4.9e-05 (inactive). Further, in assay [6], the slope is 0.00577 (inactive).

As for `CCCCCCNC(=O)c1c(N)n(/N=C/c2ccco2)c2nc3ccccc3nc12`, the cell count in assay [1] was determined as 602. Also, the inhibition in assay [1] is 11.2% (inactive); in assay [3] it was 26.4% (inactive); in assay [7], 11.1% (inactive); in assay [8], 8.29% (inactive). The inhibition of aggregation in assay [2] was -16.8% (inactive). Besides, the nuclei count worked out at 79.6% in assay [2] and 104% in assay [3]. Besides, in assay [4], the fluorescence slope was -0.251 (inactive). For the same compound, the NADPH fluorescence slope in assay [5] was -6e-06 (inactive). Also, the slope in assay [6] was 0.00525 (inactive).

As to `Cc1ccnc(NS(=O)(=O)c2ccc(NC(=O)Cc3cccs3)cc2)n1`, the cell count in assay [1] was determined as 301. For the same compound, the inhibition in assay [1] is 6.3% (inactive); in assay [3] it was -83.5% (inactive); in assay [7], -4.32% (inactive); in assay [8] it was -12.1% (inactive). In assay [2], the inhibition of aggregation is 0.7% (inactive). Also, the nuclei count was found to be 67% in assay [2] and 104% in assay [3]. The fluorescence slope in assay [4] is -0.408 (inactive). The NADPH fluorescence slope in assay [5] was 6.5e-05 (inactive). In assay [6], the slope is 0.00546 (inactive).

Turning to `COc1ccc(OC)c(S(=O)(=O)Nc2ccc(O)c3ccccc23)c1`, the cell count in assay [1] turned out to be 382. In addition, the inhibition in assay [1] was -10.1% (inactive); in assay [3] it was -13.9% (inactive); in assay [7], 14.9% (inactive); in assay [8], 53.2% (active). The inhibition of aggregation in assay [2] was -0.8% (inactive). Further, the nuclei count in assay [2] amounted to 93%; in assay [3], 114%. Also, in assay [4], the fluorescence slope is -0.416 (inactive). In addition, the NADPH fluorescence slope in assay [5] is -6.5e-05 (inactive). For the same compound, in assay [6], the slope was 0.00306 (inactive).

`CC(C)COC(=O)C1[C@H]2C(=O)N(Cc3cccs3)C[C@]23C=C[C@H]1O3` (some centres undefined): the cell count in assay [1] was 483. The inhibition in assay [1] was 3.3% (inactive); in assay [3], -44.8% (inactive); in assay [7] it was 9.95% (inactive); in assay [8], 32.4% (inactive). Besides, the inhibition of aggregation in assay [2] was -2.4% (inactive). Besides, the nuclei count in assay [2] was 97.4%; in assay [3], 127%. Also, the fluorescence slope in assay [4] is -0.393 (inactive). Moreover, the NADPH fluorescence slope in assay [5] is -1.4e-05 (inactive). Also, the slope in assay [6] is 0.00385 (inactive).

Turning to `CSc1nc(N2CCOCC2)c2ccccc2n1`, in assay [1], the cell count was 730. For the same compound, the inhibition in assay [1] was -29.3% (inactive); in assay [3], -56.6% (inactive); in assay [7] it was 6.41% (inactive); in assay [8], -10.5% (inactive). Also, the inhibition of aggregation in assay [2] was 13.4% (inactive). Besides, the nuclei count was 80.7% in assay [2] and 114% in assay [3]. The fluorescence slope in assay [4] is -0.601 (inactive). Further, in assay [5], the NADPH fluorescence slope is -3.9e-05 (inactive). In addition, the slope in assay [6] was 0.00469 (inactive).

For `CCOc1ccc2[nH]c(O)c(NC(C)=O)c2c1`, the cell count in assay [1] worked out at 645. Besides, the inhibition was -20.5% (inactive) in assay [1], 43.8% (inactive) in assay [3], 10.2% (inactive) in assay [7] and 16.9% (inactive) in assay [8]. In assay [2], the inhibition of aggregation is 5.7% (inactive). Further, the nuclei count worked out at 104% in assay [2] and 101% in assay [3]. For the same compound, the fluorescence slope in assay [4] was -0.361 (inactive). Moreover, in assay [5], the NADPH fluorescence slope is -5.8e-05 (inactive). Besides, the slope in assay [6] is 0.00431 (inactive).

Take `COc1cccc(NC(=O)C2CCN(c3ncccn3)CC2)c1`: in assay [1], the cell count is 746. Besides, the inhibition was -18.4% (inactive) in assay [1], -62.3% (inactive) in assay [3], 0.711% (inactive) in assay [7] and -6.34% (inactive) in assay [8]. Moreover, the inhibition of aggregation in assay [2] was -8.1% (inactive). For the same compound, the figures for the nuclei count in assay [2] and in assay [3] were 94.4% and 129%, respectively. Besides, in assay [4], the fluorescence slope was -0.437 (inactive). Besides, in assay [5], the NADPH fluorescence slope is -1.9e-05 (inactive). The slope in assay [6] is 0.00449 (inactive).

In the case of `COc1cc(CN2CCSCC2)cc(OC)c1OC`, the cell count in assay [1] was 642. For the same compound, the inhibition in assay [1] is -1.9% (inactive); in assay [3] it was -13.9% (inactive); in assay [7], -4.06% (inactive); in assay [8], 20% (inactive). Moreover, the inhibition of aggregation in assay [2] is 12.3% (inactive). In addition, the nuclei count in assay [2] was 60.4%; in assay [3], 98.2%. Besides, the fluorescence slope in assay [4] is -0.486 (inactive). The NADPH fluorescence slope in assay [5] was 2.1e-05 (inactive). For the same compound, the slope in assay [6] is 0.00258 (inactive).

As for `CC(C)=CCC(C)(C)C1OCCN1C(=O)c1ccccc1` (centres undefined), the cell count in assay [1] is 450. Moreover, the inhibition in assay [1] is 1.5% (inactive); in assay [3], 10.2% (inactive); in assay [7], 8.82% (inactive); in assay [8], 12.9% (inactive). Moreover, the inhibition of aggregation in assay [2] was 1.2% (inactive). The nuclei count is 116% in assay [2] and 106% in assay [3]. For the same compound, in assay [4], the fluorescence slope was -0.444 (inactive). The NADPH fluorescence slope in assay [5] was 2e-05 (inactive). For the same compound, in assay [6], the slope is 0.00511 (inactive).

Consider `Cc1nc(NC2=NCN(CCN3CCOCC3)CN2)nc2c(C)cccc12`, for which the cell count in assay [1] came out at 417. The inhibition was 4.5% (inactive) in assay [1], -24.5% (inactive) in assay [3], 23.8% (inactive) in assay [7] and 41.1% (inactive) in assay [8]. In assay [2], the inhibition of aggregation is -1.2% (inactive). Besides, the nuclei count in assay [2] is 72.4%; in assay [3], 108%. In addition, the fluorescence slope in assay [4] is -0.419 (inactive). For the same compound, the NADPH fluorescence slope in assay [5] is -3.7e-05 (inactive). In assay [6], the slope was 0.00391 (inactive).

For the compound `CC1CC(C)CN(CC(=O)Nc2ccc(S(N)(=O)=O)cc2)C1` (centres undefined), in assay [1], the cell count was determined as 368. Besides, the inhibition is 1.4% (inactive) in assay [1], 30.9% (inactive) in assay [3], 7.84% (inactive) in assay [7] and 12.5% (inactive) in assay [8]. Moreover, the inhibition of aggregation in assay [2] is -27.5% (inactive). The nuclei count in assay [2] is 113%; in assay [3], 96.7%. Further, the fluorescence slope in assay [4] was -0.517 (inactive). For the same compound, the NADPH fluorescence slope in assay [5] is -3e-05 (inactive). Also, the slope in assay [6] is 0.00537 (inactive).

For the compound `Cc1ccc(N(C(=O)C2CCC(=O)N2)C2(C(=O)NC3CCCCC3)CCCCC2)cc1` (centres undefined), in assay [1], the cell count is 690. Also, the inhibition was 11.9% (inactive) in assay [1], -16.1% (inactive) in assay [3], -4.63% (inactive) in assay [7] and 5.62% (inactive) in assay [8]. The inhibition of aggregation in assay [2] was 22.8% (inactive). The nuclei count came to 85.5% in assay [2] and 84.9% in assay [3]. Moreover, the fluorescence slope in assay [4] was -0.558 (inactive). Moreover, the NADPH fluorescence slope in assay [5] is 3.4e-05 (inactive). Moreover, the slope in assay [6] is 0.00517 (inactive).

As usually defined, the inhibition is the drop in the measured response relative to a control, in per cent.
